From PubChem BioAssay
GLS inhibitor = glutaminase GLS (human) inhibition. O94925. Potency, µM (highest dose often 45.5 µM), inactives show at the top dose activity change, negative = inhibition, hits mostly inhibitors. 410,000 compounds, 0.21% hits. GLS enzymatic activity, qHTS titration; note: potency is the fitted concentration of half-maximal effect
Target sequence (O94925 whole entry, looked up): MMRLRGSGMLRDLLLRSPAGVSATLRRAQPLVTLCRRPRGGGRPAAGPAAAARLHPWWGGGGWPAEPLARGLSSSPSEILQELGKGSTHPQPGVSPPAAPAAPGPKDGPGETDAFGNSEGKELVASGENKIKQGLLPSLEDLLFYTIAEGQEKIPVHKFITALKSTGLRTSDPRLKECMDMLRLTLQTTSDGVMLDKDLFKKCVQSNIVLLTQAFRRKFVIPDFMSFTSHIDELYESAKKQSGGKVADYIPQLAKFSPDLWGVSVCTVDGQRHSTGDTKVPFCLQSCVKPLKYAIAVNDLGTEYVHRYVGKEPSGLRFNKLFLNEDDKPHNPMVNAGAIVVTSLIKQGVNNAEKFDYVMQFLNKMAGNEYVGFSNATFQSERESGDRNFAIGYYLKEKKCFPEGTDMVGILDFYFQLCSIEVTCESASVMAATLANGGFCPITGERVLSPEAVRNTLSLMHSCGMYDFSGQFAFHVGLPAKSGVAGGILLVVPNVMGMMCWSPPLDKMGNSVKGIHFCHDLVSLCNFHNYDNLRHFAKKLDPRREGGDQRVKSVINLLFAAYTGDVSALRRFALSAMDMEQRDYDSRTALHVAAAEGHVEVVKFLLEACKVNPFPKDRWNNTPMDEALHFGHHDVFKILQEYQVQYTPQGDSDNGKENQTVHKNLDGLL
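Glutamate formation by hKGA was monitored fluorometrically using coupled glutamate oxidase, HRP and Amplex Red. Substrate was added as 1 mM L-glutamine solution; incubation was 30 min at RT after an initial read.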
Tb PGK inh = blocks T. brucei phosphoglycerate kinase. P07378. PGK/GAPDH coupled, Kinase-Glo luminescence, 60 min. Potency, µM (highest dose often 57.5 µM), without a hit: top-dose activity change, negative = inhibition, actives largely listed as inhibitors. 380,000 compounds, 0.043% hits. AID 602233; note: potency is the fitted concentration of half-maximal effect; nearly all actives have a fitted effect of over 60% in size
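Recombinant glycosomal PGK reaction used 1,3-bisphosphoglycerate generated in-well by GAPDH (100nM final) in 100mM TEA pH 7.6, 5mM MgCl2, 0.01% Tween-20. After 60 minutes at room temperature, ATP was read by Kinase-Glo Plus luminescence end-point.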
USP1 inh = inhibitors of human USP1/UAF1 deubiquitinase; recombinant USP1/UAF1, Ub-Rhodamine cleavage fluorescence; O94782; 390,000 compounds, 0.23% hits; Potency, µM (doses to about 57.1 µM), for the others: top-dose activity change, negative = inhibition, actives largely listed as inhibitors; note: potency is the fitted concentration of half-maximal effect; nearly all actives have a fitted effect of over 60% in size
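In this screen, compounds sit with the deubiquitinase complex (1nM) for 15 min at room temperature before Ub-Rho is added at 150nM final. Fluorescence rise is then followed for 6 reads every 60 seconds.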
PI4K2A inh = blocks human PI4K2A kinase activity; Q9BTU6; purified PI4K2A, ADP-Glo luminescence, 1 h; stronger effect = lower value; activity change, negative = inhibition, % at 76.9 µM; 420,000 compounds, 0.13% hits; AID 1346378; in the data active = activity change below about -50%; inconclusive = mostly about -30% to -49%;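 note: -100% = wells without enzyme as full effect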
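In this quantitative HTS, ADP production by PI4K2A was quantified luminescently after 1 h at ambient temperature; 100 microM adenosine served as plate-quality control.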
* marks the source's active call; other numbers are inactive results; i = inactive; ? = inconclusive; nt = no result shown; ! = not active in a repeat. A selection: hits, their analogues and other compounds. The true share with any hit is near 0.53%. Unless noted, calls come from the whole dose curve; as a rule, active = well fitted curve in the direction sought with a large enough effect; inconclusive = small, poorly fitted or top-dose-only effect, or another doubt; inactive = no such curve, though single readings can be large; an effect the other way counts as inactive or inconclusive. Unless noted, % is set by controls: 0 for no effect and ±100 for the full control effect.

SMILES	GLS inhibitor	Tb PGK inh	USP1 inh	PI4K2A inh
CN1CCN(S(=O)(=O)c2ccc(N3CCN(c4ccc(O)cc4)CC3)c([N+](=O)[O-])c2)CC1	8.9µM*	-3%	-9%	-4
C(=C\c1ccc2ccccc2n1)/c1ccccc1	-10%	?	-11%	?
Oc1ccc(/C(Cc2ccc3ccccc3n2)=N\Nc2ccccc2)c(O)c1	-17%	-7%	?	-4
COc1cccc(NC2=C(NCCO)C(=O)c3ccccc3C2=O)c1	-3%	-7%	?	-28
CCN1/C(=C/C(C)=O)Sc2ccc(OC)cc21	-4%	4%	-14%	3
COc1ccc(N2C(=O)[C@@H]3[C@H](C2=O)[C@H]2c4ccccc4C=CN2[C@@H]3C(=O)Nc2ccccc2)cc1	-22%	i	?	-22
Oc1sc(C=Nc2ccc(F)cc2)c2ccccc12	7%	i	32µM*	-1
CC[C@@H]([C@H](C)O)n1ncn(-c2ccc(N3CCN(c4ccc(OC[C@@H]5CO[C@@](Cn6cncn6)(c6ccc(F)cc6F)C5)cc4)CC3)cc2)c1=O	nt	nt	nt	-4
O=C(N/N=C/c1cn(Cc2cccc(F)c2)c2ccccc12)c1cc(O)cc(O)c1	2.5µM*	4.5µM*	-27%	-22
CCc1ccc(-c2[nH]c3c(c2-c2sc(C)c(C(=O)OC)c2O)c(=O)[nH]c(=O)n3C)cc1	16%	nt	7%	1
Nc1ccc(C(=O)N/N=C/c2cn(Cc3ccc(F)cc3)c3ccccc23)cc1	-4%	2%	-16%	0
C/C(=N\Nc1ccc(C(=O)c2c(C)cc3ccccn23)cc1[N+](=O)[O-])c1ccc(O)cc1	3%	5%	-10%	2
O=C(C(Cc1ccccc1)n1cccc1)N1CCN(c2ccccc2)CC1 (stereo unspecified)	3%	-6%	-19%	-4
CCSc1nnc(-c2sc3nnc(-c4ccccc4)c(-c4ccccc4)c3c2N)o1	-3%	i	18µM*	-11
Cc1ccc(NC2=C(Cl)C(=O)c3ccccc3C2=O)cc1	-6%	-15%	-23%	-4
O=C(Nc1ccccc1C(F)(F)F)OCCCN1CCC2(CCC(c3ccccc3)CC2)C1=O (stereo unspecified)	nt	nt	nt	0
O=C(O)c1ccccc1NS(=O)(=O)c1cccc(C(F)(F)F)c1	19%	-6%	-2%	-3
CCOC(=O)c1c(/N=C/c2cccc(C)c2O)sc2c1CCN(C)C2	-1%	i	-16%	4
O=C(O)c1cc(-c2ccco2)nc2ccc(Br)cc12	7.9µM*!	28µM*!	?	-15
COc1ccc(-c2nc3ccccn3c2CN2CCN(c3ccccc3F)CC2)cc1	3%	-1%	?	1
COc1ccc(-c2cn3cc(C(=O)NN)ccc3n2)cc1	?	-5%	-6%	-72*
CSc1ccc(-c2cnc(N3CCC(C(N)=O)CC3)s2)cc1	nt	nt	nt	-3
COc1ccc(/C=N/N(Cc2ccccc2)c2ccccc2)cc1O	16µM*	-8%	-15%	4
CC(C)N(C(=O)N1CCC(c2nc(-c3ccncc3)no2)CC1)C(C)C	-1%	7%	-21%	-72*
COc1ccc(CN(Cc2ccccn2)C(=O)CN2C(=O)COc3ccccc32)cc1	-4%	-9%	7%	-3
SMILES	GLS inhibitor	Tb PGK inh	USP1 inh	PI4K2A inh
CN1C(=O)C[C@@](C#N)(C(=O)NCc2ccccc2)[C@H]1c1ccccc1	nt	nt	nt	1
Cc1ccc(-c2nc(C3CCCN(S(=O)(=O)c4ccc(C)c(C)c4)C3)no2)cc1 (stereo unspecified)	nt	nt	nt	2
Nc1cc([N+](=O)[O-])ccc1O	-24%	-11%	-13%	1
Cn1nnnc1SCC1=C(C(=O)O)N2C(=O)C(NC(=O)C3CC3c3ccccc3)C2SC1 (stereo unspecified)	6%	?	-11%	-6
CCOc1ccc(-c2ccc(SC)nn2)cc1	3%	?	-17%	-85*
Cc1[nH][nH]c(=O)c1C(c1c(C)[nH][nH]c1=O)c1cn(Cc2ccccc2Cl)c2ccccc12	23%	-5%	28µM*	?
COc1ccc(CCN(Cc2cccs2)S(=O)(=O)c2ccc(F)cc2)cc1OC	nt	nt	nt	1
CN1C2CCC1/C(=C\c1ccc(F)cc1)C(=O)/C2=C/c1ccc(F)cc1	6%	4%	-4%	-2
COc1ccc(/C=C2\C(=O)NC(=O)c3ccccc32)cc1OC	29%	-16%	1.8µM*	?
CC(O)CNc1nc2c(c(=O)n(Cc3ccc(Br)cc3)c(=O)n2C)n1C (stereo unspecified)	20µM*	i	-19%	-6
O=c1ccc2c(-c3ccccc3)c3ccc(O)cc3oc-2c1	-29%	-13%	3.5µM*	-11
O=C1Nc2c(Cl)cc(Cl)cc2C1=O	9%	-7%	28µM*	-18
CC(C)(C)c1ccc(C(=O)CCCN2CCC(OC(c3ccccc3)c3ccccc3)CC2)cc1	-7%	nt	nt	-3
CCOC(=O)c1c(/N=C/c2ccc(C)cc2O)sc2c1CCN(C)C2	10µM*	-4%	-5%	-8
COc1ccccc1/C=C/C(=O)NNC(=O)c1cc(C)oc1C	4%	2%	1%	4
O=S(=O)(O)c1cc(O)c2cc(Nc3ccccc3)ccc2c1	?	?	?	-20
Cc1ccc(C=C2C(=O)c3ccccc3C2=O)s1	-12%	?	-6%	-53*
CCOC(=O)CC(=O)CSc1nc2ccc(C)cc2cc1C#N	8%	nt	28µM*	0
CC[C@H](C)[C@H](NC(=O)[C@H](CO)NC(=O)[C@H](CC(N)=O)NC(=O)[C@H](CC(C)C)NC(=O)[C@H](Cc1ccc(O)cc1)NC(=O)[C@H](CCCCN)NC(=O)[C@H](CCCCN)NC(=O)[C@@H](NC(=O)[C@H](C)NC(=O)[C@H](CCSC)NC(=O)[C@H](CCC(N)=O)NC(=O)[C@H](CCCCN)NC(=O)[C@H](CCCNC(=N)N)NC(=O)[C@H](CC(C)C)NC(=O)[C@H](CCCNC(=N)N)NC(=O)[C@@H](NC(=O)[C@H](Cc1ccc(O)cc1)NC(=O)[C@H](CC(N)=O)NC(=O)[C@H](CC(=O)O)NC(=O)[C@@H](NC(=O)[C@H](Cc1ccccc1)NC(=O)[C@@H](NC(=O)[C@H](C)NC(=O)[C@H](CC(=O)O)NC(=O)[C@H](CO)NC(=O)[C@@H](N)Cc1c[nH]cn1)C(C)C)[C@@H](C)O)[C@@H](C)O)C(C)C)C(=O)N[C@@H](CC(C)C)C(=O)N[C@@H](CC(N)=O)C(=O)O	13%	nt	nt	nt
O=C1C=C(N2CCCCC2)c2ccccc2C1=O	5%	-29%	7.9µM*	?
O=Cc1ccc2oc3nc4n(c(=O)c3c(=O)c2c1)CCCS4	?	?	?	-62*
CCOC(=O)N1CCc2c(sc(NCc3cccc(F)c3)c2C(=O)Nc2ccc(OC)cc2OC)C1	25%	i	?	-28
Cc1cc(=O)[nH]c2nnc(SCC(=O)Nc3cc(C(F)(F)F)ccc3Cl)n12	7%	-1%	-13%	-58*
CCN(CC)C(=O)c1sc2nc(-c3cccs3)cc(-c3ccc(Cl)cc3)c2c1N	-10%	4%	28µM*	-5
Cc1cccc(NC2=C(NCCO)C(=O)c3ccccc3C2=O)c1	3%	-11%	32µM*	?
Cc1ccn2c(NC3CCCCC3)c(-c3ccc(SC4CCCCC4)cc3)nc2c1	-16%	nt	nt	0
